These results are taken from PubChem BioAssay (Tox21).

Records with an inconclusive call do not appear. Unmarked numbers belong to inactive results. Active and inactive are the calls of the source. Unless noted, calls follow the shape of the full dose curve.
% is scaled to controls: 0 for no effect and ±100 for the full control effect.

Retinoic acid receptor RXR-alpha (Homo sapiens), sequence (P19793 whole entry, looked up): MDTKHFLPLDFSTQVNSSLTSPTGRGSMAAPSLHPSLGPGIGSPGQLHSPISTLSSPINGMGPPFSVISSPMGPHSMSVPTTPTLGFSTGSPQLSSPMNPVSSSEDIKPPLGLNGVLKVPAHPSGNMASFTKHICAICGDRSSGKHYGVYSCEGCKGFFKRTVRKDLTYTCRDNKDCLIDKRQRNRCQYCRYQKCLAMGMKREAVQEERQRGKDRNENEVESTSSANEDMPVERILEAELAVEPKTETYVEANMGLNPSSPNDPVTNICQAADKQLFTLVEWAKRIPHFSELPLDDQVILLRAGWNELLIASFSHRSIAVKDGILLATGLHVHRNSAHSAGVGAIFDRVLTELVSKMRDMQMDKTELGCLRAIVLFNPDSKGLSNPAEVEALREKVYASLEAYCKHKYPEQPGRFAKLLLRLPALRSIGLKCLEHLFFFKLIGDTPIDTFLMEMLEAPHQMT

The first assay addresses Retinoic acid receptor RXR-alpha (Homo sapiens) (UniProt P19793). The assay is described as follows: qHTS assay to identify small molecule agonists of the RXR signaling pathway (AID 1159527). Also: nearly all actives have a fitted effect of over 35% in size. To be noted: HEK293T RXRa-UAS-bla, beta-lactamase ratio, 16 h; series mostly up to 76.8 µM; activation: at the top concentration. A digest of the protocol:
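Agonist mode; 9-cis retinoic acid positive control. HEK 293T UAS-bla reporter cells, 2% charcoal-stripped FBS, 16 hr compound exposure at 37 C/5% CO2. LiveBLAzer B/G FRET substrate 2 hr RT; ex 405, em 460/530 nm.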
With `CC1=NN(c2cccc(S(=O)(=O)O)c2)C(=O)C1`, the “activation” value is 10.2%.
Turning to `Cc1onc(-c2c(Cl)cccc2Cl)c1C(=O)Cl`, the “activation” value was 3.49% [at 35.3 µM].
Regarding `N[C@H](C(=O)O)[C@@H](O)c1ccc(O)c(O)c1`, the “activation” value was 7.09% [at 35.3 µM].
The same measure, in the same setting: as for `C1CCC2=NCCCN2CC1`, the figure is -3.74%; as for `CC(C#N)(CCC(=O)O)N=NC(C)(C#N)CCC(=O)O` (stereo unspecified), 4.98%; as for `C=CN1CCCCCC1=O`, 11.1%.
In the case of `CC[N+](CC)(CC)CCOc1cccc(OCC[N+](CC)(CC)CC)c1OCC[N+](CC)(CC)CC`, the “activation” value is 5.49% [at 35.3 µM].
On the same count and under the same terms, for `CC(C)(N)C#N` the value was 0.527%.
As to `OCCCCCO`, the “activation” value was 15.7%.
The same measure, in the same setting: for `C=CCOCC(O)CO` (stereo unspecified) the value was 2.76%; for `CC(=O)O[C@@]12CO[C@@H]1C[C@H](O)[C@@]1(C)C(=O)[C@H](O)C3=C(C)[C@@H](OC(=O)[C@H](O)[C@@H](NC(=O)OC(C)(C)C)c4ccccc4)C[C@@](O)([C@@H](OC(=O)c4ccccc4)[C@H]21)C3(C)C`, -20.8% [at 35.3 µM].
Still for that read-out and setting: for `CC(C)(C)C(=O)c1ccccc1` the value was 2.64%.
Turning to `CCN[C@H]1C[C@H](C)S(=O)(=O)c2sc(S(N)(=O)=O)cc21`, the “activation” value is 4.28% [at 35.3 µM].
In the case of `C[N+]12CCC(CC1)C(OC(=O)C(O)(c1ccccc1)c1ccccc1)C2` (stereo unspecified), the “activation” value is 8.25% [at 35.3 µM].
Same read-out and setting: as for `c1coc(CNc2ncnc3nc[nH]c23)c1`, the figure is -11%; as for `NC(=O)Cc1cccc2ccccc12`, 15%.
Same read-out and setting: as for `CCCn1cc[n+](C)c1C`, the figure is -1.96%; as for `O=C(c1ccccc1)C1(O)CCCCC1`, 13.8%.
Same read-out and setting: as for `Nc1ccncc1N`, the figure is 7.5% [at 35.3 µM].
With `C=COC(=O)C(C)(CC)CCC(C)C` (stereo unspecified), the “activation” value is -5.21%.
As to `CC(=O)Oc1cccc(C)c1`, the “activation” value was 4.81% [at 35.3 µM].
Turning to `CN(C)CCCN(C)CCCN(C)C`, the “activation” value is 12.8%.
On the same count and under the same terms, as for `O=S(=O)(O)c1cc(O)c(O)c(S(=O)(=O)O)c1`, the figure is 8.31%; as for `Cc1ncc(COP(=O)(O)O)c(C=O)c1O`, 0.991% [at 35.3 µM]; as for `O=CN(CCO)CCO`, 2.61%.
In the case of `CCCc1ncc(C[n+]2ccccc2C)c(N)n1`, the “activation” value is 14% [at 35.3 µM].
Consider `CC1=NS(=O)(=O)c2cc(Cl)ccc2N1`, for which the “activation” value was 6.14% [at 35.3 µM].
The same measure, in the same setting: as for `CCOCC(C)O` (stereo unspecified), the figure is 0.349%.
For the molecule `COc1ccnc(CS(=O)c2nc3cc(OC(F)F)ccc3[nH]2)c1OC` (stereo unspecified), the “activation” value was -14.8%.
The same measure, in the same setting: as for `C=C(C)C(=O)OCC(O)CO` (stereo unspecified), the figure is 8.05% [at 35.3 µM]; as for `CCN(C=O)CC`, -18.2%; as for `C[C@@H]1CCC[C@H](C)N1`, 10.4% [at 35.3 µM].
On the same count and under the same terms, as for `COc1cc(-c2ccc(=O)[nH]n2)ccc1OC(F)F`, the figure is 8.37% [at 35.3 µM]; as for `CC(C)(CCC(=O)O)C(=O)O`, 6.36%; as for `Cc1ccc(C(=O)Nc2ccc(S(=O)(=O)O)c3cc(S(=O)(=O)O)cc(S(=O)(=O)O)c23)cc1NC(=O)c1cccc(NC(=O)Nc2cccc(C(=O)Nc3cc(C(=O)Nc4ccc(S(=O)(=O)O)c5cc(S(=O)(=O)O)cc(S(=O)(=O)O)c45)ccc3C)c2)c1`, -0.0733% [at 35.3 µM].
Turning to `Cc1nc(C2CCCCC2)c(-c2ccc(S(N)(=O)=O)c(F)c2)o1`, the “activation” value was -15.9% [at 35.3 µM].
For the molecule `COc1cc(C)nc(-n2nc(C)cc2OC)n1`, the “activation” value is -11% [at 35.3 µM].
Same read-out and setting: for `Cc1coc2ccccc2c1=O` the value was -0.0177% [at 35.3 µM].

Test system in another assay: not listed separately
The assay is described as follows: qHTS assay to identify small molecule agonists of the RXR signaling pathway - cell viability counter screen (AID 1159529; active = well fitted cell-killing curve with a large enough effect in the repeat runs; also: nearly all actives have a fitted effect of over 50% in size; also: potency is read from the fitted curve at half-maximal effect). To be noted: RXR-alpha-bla HEK293T viability, CellTiter-Glo, 16 h; series mostly up to 76.8 µM; activity change, negative = cytotoxicity: at the top concentration. An outline of the steps:
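Luminescence from CellTiter-Glo (30 min, RT) measured viability in the same wells as the beta-lactamase reporter readout. Cells: GeneBLAzer RXR-alpha HEK 293T, 2% charcoal-stripped FBS. Compound exposure 16 hr, 37 C.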
Regarding `CC1=NN(c2cccc(S(=O)(=O)O)c2)C(=O)C1`, the “activity change, negative = cytotoxicity” value was -1.26%.
With `Cc1onc(-c2c(Cl)cccc2Cl)c1C(=O)Cl`, the “activity change, negative = cytotoxicity” value is -4.02% [at 35.3 µM].
Still for that read-out and setting: as for `N[C@H](C(=O)O)[C@@H](O)c1ccc(O)c(O)c1`, the figure is 0.0317% [at 35.3 µM]; as for `C1CCC2=NCCCN2CC1`, -0.119%.
As for `CC(C#N)(CCC(=O)O)N=NC(C)(C#N)CCC(=O)O` (stereo unspecified), the “activity change, negative = cytotoxicity” value was -0.0509%.
`C=CN1CCCCCC1=O`: the “activity change, negative = cytotoxicity” value was 4.85%.
On the same count and under the same terms, as for `CC[N+](CC)(CC)CCOc1cccc(OCC[N+](CC)(CC)CC)c1OCC[N+](CC)(CC)CC`, the figure is -0.429% [at 35.3 µM]; as for `CC(C)(N)C#N`, 5.78%; as for `OCCCCCO`, 3.55%.
The same measure, in the same setting: as for `C=CCOCC(O)CO` (stereo unspecified), the figure is 3.62%.
Take `CC(=O)O[C@@]12CO[C@@H]1C[C@H](O)[C@@]1(C)C(=O)[C@H](O)C3=C(C)[C@@H](OC(=O)[C@H](O)[C@@H](NC(=O)OC(C)(C)C)c4ccccc4)C[C@@](O)([C@@H](OC(=O)c4ccccc4)[C@H]21)C3(C)C`: the “activity change, negative = cytotoxicity” value is -0.898% [at 35.3 µM].
Still for that read-out and setting: for `CC(C)(C)C(=O)c1ccccc1` the value was 15.3%.
Same read-out and setting: for `CCN[C@H]1C[C@H](C)S(=O)(=O)c2sc(S(N)(=O)=O)cc21` the value was 10.8% [at 35.3 µM]; for `C[N+]12CCC(CC1)C(OC(=O)C(O)(c1ccccc1)c1ccccc1)C2` (stereo unspecified), 0.178% [at 35.3 µM].
For the molecule `c1coc(CNc2ncnc3nc[nH]c23)c1`, the “activity change, negative = cytotoxicity” value was -1.71%.
Still for that read-out and setting: as for `NC(=O)Cc1cccc2ccccc12`, the figure is 1.21%; as for `CCCn1cc[n+](C)c1C`, -4.63%.
As to `O=C(c1ccccc1)C1(O)CCCCC1`, the “activity change, negative = cytotoxicity” value is -1.32%.
For the molecule `Nc1ccncc1N`, the “activity change, negative = cytotoxicity” value is 0.813% [at 35.3 µM].
Same read-out and setting: as for `C=COC(=O)C(C)(CC)CCC(C)C` (stereo unspecified), the figure is 12.2%.
On the same count and under the same terms, for `CC(=O)Oc1cccc(C)c1` the value was 2.62% [at 35.3 µM]; for `CN(C)CCCN(C)CCCN(C)C`, 2.52%.
On the same count and under the same terms, as for `O=S(=O)(O)c1cc(O)c(O)c(S(=O)(=O)O)c1`, the figure is 2.72%.
For `Cc1ncc(COP(=O)(O)O)c(C=O)c1O`, the “activity change, negative = cytotoxicity” value was -1.27% [at 35.3 µM].
Same read-out and setting: for `O=CN(CCO)CCO` the value was 0.467%; for `CCCc1ncc(C[n+]2ccccc2C)c(N)n1`, 0.473% [at 35.3 µM]; for `CC1=NS(=O)(=O)c2cc(Cl)ccc2N1`, 17.5% [at 35.3 µM].
Still for that read-out and setting: as for `CCOCC(C)O` (stereo unspecified), the figure is 10.1%; as for `COc1ccnc(CS(=O)c2nc3cc(OC(F)F)ccc3[nH]2)c1OC` (stereo unspecified), -6.95%; as for `C=C(C)C(=O)OCC(O)CO` (stereo unspecified), 1.44% [at 35.3 µM].
`CCN(C=O)CC`: the Potency was 50.3 µM (active).
Turning to `C[C@@H]1CCC[C@H](C)N1`, the “activity change, negative = cytotoxicity” value is 2.76% [at 35.3 µM].
As to `COc1cc(-c2ccc(=O)[nH]n2)ccc1OC(F)F`, the “activity change, negative = cytotoxicity” value was 5.49% [at 35.3 µM].
Regarding `CC(C)(CCC(=O)O)C(=O)O`, the “activity change, negative = cytotoxicity” value was -2.09%.
The same measure, in the same setting: for `Cc1ccc(C(=O)Nc2ccc(S(=O)(=O)O)c3cc(S(=O)(=O)O)cc(S(=O)(=O)O)c23)cc1NC(=O)c1cccc(NC(=O)Nc2cccc(C(=O)Nc3cc(C(=O)Nc4ccc(S(=O)(=O)O)c5cc(S(=O)(=O)O)cc(S(=O)(=O)O)c45)ccc3C)c2)c1` the value was 8.76% [at 35.3 µM].
The same measure, in the same setting: as for `Cc1nc(C2CCCCC2)c(-c2ccc(S(N)(=O)=O)c(F)c2)o1`, the figure is 4.15% [at 35.3 µM].
Turning to `COc1cc(C)nc(-n2nc(C)cc2OC)n1`, the “activity change, negative = cytotoxicity” value is 5.33% [at 35.3 µM].
Turning to `Cc1coc2ccccc2c1=O`, the “activity change, negative = cytotoxicity” value was 10.3% [at 35.3 µM].
